Assay [1] in a line: NCI Yeast Anticancer Drug Screen. Data for the rad50 strain (AID 155).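 Note: 0% = growth of vehicle-only cultures of the same strain.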 The settings on record: S. cerevisiae rad50 strain growth inhibition; at 50.0 µM; active compounds read high. In a few lines:
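Readout: growth inhibition relative to vehicle-treated cultures. Compound exposure was carried out in a genetically defined yeast strain deficient in DNA damage repair.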

Assay [2] can be described thus: NCI Yeast Anticancer Drug Screen. Data for the mec2-1 strain (AID 157). The settings on record: S. cerevisiae mec2-1 strain, at 50.0 µM, active compounds read high. In a few lines:
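Each compound was tested on mec2-1 yeast, a strain altered in DNA damage repair or cell cycle control. Growth inhibition is reported relative to vehicle.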

A short description of assay [3]: NCI Yeast Anticancer Drug Screen. Data for the sgs1 mgt1 strain (AID 161).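 Note: 0% = growth of cultures given vehicle only.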 The settings on record: S. cerevisiae sgs1 mgt1 strain, at 50.0 µM, active compounds read high. In a few lines: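 Genetically altered yeast, compound exposure, growth inhibition relative to vehicle.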
The nature of assay [4]: NCI Yeast Anticancer Drug Screen. Data for the cln2 rad14 strain (AID 165).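 Note: 0% = growth equal to vehicle treated cultures.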 As to conditions: S. cerevisiae cln2 rad14 strain, at 50.0 µM, active compounds read high. In a few lines:
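Test compounds were added to cln2 rad14 yeast cultures; inhibition of growth was then determined by comparison with vehicle treatment.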

The nature of assay [5]: NCI Yeast Anticancer Drug Screen. Data for the bub3 strain (AID 167). As to conditions: S. cerevisiae bub3 mutant strain, at 50.0 µM, active compounds read high. In outline: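 Readout: yeast growth inhibition, expressed relative to vehicle-only wells. The test organism is a mutant strain from a panel with lesions in DNA repair or checkpoint genes.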
Assay [6] can be described thus: NCI Yeast Anticancer Drug Screen. Data for the mlh1 rad18 strain (AID 175). The settings on record: S. cerevisiae mlh1 rad18 strain growth inhibition; at 50.0 µM; active compounds read high. In outline:
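Inhibition values reflect reduced growth of mutant yeast versus vehicle-treated controls following compound exposure; the mutations affect DNA damage repair.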

Compounds without any hit were thinned out: in the full panel of roughly 79,000, 15% have a hit. Unmarked numbers belong to inactive results. Active and inactive are the calls of the source. Cut-off read from the data, not from the text of the source: active = growth inhibition above about 70%; inactive = the rest. Where a SMILES comes first, the peptide text is derived from it. [ ]: non-standard residue; d: D form. Ac5c = NC1(C(=O)O)CCCC1

Take `COC(=O)C1(NC(=O)C(C)NC(=O)C(CCCCN)NC(=O)C(CC(C)C)NC(C)=O)CCCC1` (stereo not given) (Ac-LKA[Ac5c]-OMe; configuration not given here): the growth inhibition in assay [1] is 3.1%; in assay [2], 4.7%; in assay [3], 13.8%; in assay [4], -6.25%; in assay [5] it was -7.8%; in assay [6], 8.05%.
For `CC(C)(C)c1ccc(O)c(CNCCO)c1`, the growth inhibition in assay [1] was 21.1%; in assay [2], -6.65%; in assay [3], -3.25%; in assay [4], -28.1%; in assay [5] it was 3.9%; in assay [6], 8.05%.
For `O=Nc1ccc(Br)cc1`, the growth inhibition is -8.2% in assay [1]; 0.35% in assay [2]; -11.7% in assay [3]; 5.8% in assay [4]; 13.1% in assay [5]; -7.5% in assay [6].
Take `Cc1ccc(S(=O)(=O)OCC23CCC(C4CC42)C2CC23)cc1` (stereo not given): the growth inhibition is -21.9% in assay [1]; -28.5% in assay [2]; -14.8% in assay [3]; 4.2% in assay [4]; -10.1% in assay [5]; 10.4% in assay [6].
Regarding `CCOC(=O)C(C)OC(=O)C(C)OC(C)=O` (stereo not given), the growth inhibition in assay [1] was 4.7%; in assay [2], 23.8%; in assay [3], 17.1%; in assay [4], 9.4%; in assay [5], 1.5%; in assay [6], -7.7%.
For `COc1cc(Br)c(CC2c3cc(OC)c(OC)cc3CCN2C)cc1OC` (stereo not given), the growth inhibition is -17% in assay [1]; -25.4% in assay [2]; -9.75% in assay [3]; 3.2% in assay [4]; -7.95% in assay [5]; -13.4% in assay [6].
For `O=C(NCC(CC(NC(=O)c1ccccc1)C(=O)O)NC(=O)c1ccccc1)c1ccccc1` (stereo not given), the growth inhibition was -20.5% in assay [1]; -4.85% in assay [2]; -11.4% in assay [3]; 16% in assay [4]; -5.9% in assay [5]; 0.9% in assay [6].
With `O=c1cc(CCl)nc2c3ncn(C4OC(CO)C(O)C4O)c3ncn12` (stereo not given), the growth inhibition is -11.8% in assay [1]; -16.5% in assay [2]; -0.25% in assay [3]; -5.95% in assay [4]; -8.15% in assay [5]; -0.55% in assay [6].
On to `CC(C)(C)c1cc(C#N)cc(Br)c1O`, for which the growth inhibition in assay [1] is 98.6% (active); in assay [2], 98.7% (active); in assay [3] it was 99.3% (active); in assay [4] it was 97.2% (active); in assay [5], 97.7% (active); in assay [6], 98.7% (active).
For `CCCCC(CC)(SC(CC)C(N)=O)C(N)=O` (stereo not given), the growth inhibition was -2.2% in assay [1]; -0.55% in assay [2]; 16.9% in assay [3]; 20.1% in assay [4]; 5.75% in assay [5]; -5% in assay [6].
Consider `O=C(NC(COC(=O)c1ccccc1)COC(=O)c1ccccc1)c1ccccc1`, for which the growth inhibition in assay [1] was 29.5%; in assay [2] it was 7.85%; in assay [3], 12.8%; in assay [4] it was 12.8%; in assay [5], -1.1%; in assay [6] it was 9.95%.
`CC(=O)NC(CCCCN)C(=O)NCc1ccccc1` (stereo not given): the growth inhibition was -1.95% in assay [1]; -12% in assay [2]; -12.1% in assay [3]; 11.1% in assay [4]; -19% in assay [5]; -20.4% in assay [6].
Take `O=C(CN1C(=O)c2ccccc2C1=O)NC1(C(=O)O)CCCC1`: the growth inhibition in assay [1] is -3.25%; in assay [2], -14%; in assay [3], -27.9%; in assay [4] it was -2.65%; in assay [5], -30.8%; in assay [6] it was -0.15%.
On to `C#Cc1nc(N)c2ncn(C3OC(COS(N)(=O)=O)C(O)C3O)c2n1` (stereo not given), for which the growth inhibition in assay [1] was 17.1%; in assay [2], 32.5%; in assay [3] it was 7.9%; in assay [4] it was 28.4%; in assay [5], 10.3%; in assay [6], 10.6%.
On to `Cc1cccnc1Nc1ncccc1C`, for which the growth inhibition was 13.8% in assay [1]; -18.8% in assay [2]; 10.9% in assay [3]; 14.3% in assay [4]; 8.3% in assay [5]; 10.8% in assay [6].
Turning to `Cc1nn(-c2ccccc2)c(=O)n2c1nc1ccccc12`, the growth inhibition was -2% in assay [1]; -9.5% in assay [2]; 20.9% in assay [3]; -43.1% in assay [4]; 26.8% in assay [5]; 11.9% in assay [6].
As to `[N-]=[N+]=NC(=O)c1ccc(S(=O)(=O)c2ccc(F)cc2)cc1`, the growth inhibition in assay [1] was 13.4%; in assay [2] it was 21.8%; in assay [3] it was 7.6%; in assay [4] it was 7.85%; in assay [5], 3%; in assay [6] it was 38.5%.
`CCCCOC(=O)NC(=O)c1cc2cccc(OC)c2oc1=O`: the growth inhibition in assay [1] was 17.1%; in assay [2], 21.6%; in assay [3], 14.4%; in assay [4], 14.3%; in assay [5] it was 14.8%; in assay [6] it was 10.2%.
As for `CSc1nc(SC)c(Cl)c(C(Cl)Cl)n1`, the growth inhibition in assay [1] was 32.2%; in assay [2], 59.2%; in assay [3], 68.8%; in assay [4], 7.3%; in assay [5], 74.8% (active); in assay [6], 75% (active).
Take `Nc1nc2ccc([N+](=O)[O-])cc2s1`: the growth inhibition in assay [1] is 6.15%; in assay [2], -6.45%; in assay [3] it was 10.8%; in assay [4], -18.4%; in assay [5] it was -12.8%; in assay [6] it was -8.1%.
